Test [1] concerns Wnt5a (protein binding on small-molecule microarray). In words: small molecules binding Wnt5a protein – biophysical, small-molecule microarray, 635/667 nm fluorescence, primary screen (AID 1142).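 Also: fluorescence read at 667 nm with signal to noise per printed feature.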 To be noted: 635 nm fluorescence, higher = more signal.
Test [2] in a line: ATP-based viability of Huh7 replicon cells – cell-based, CellTiter-Glo luminescence, basal, 48 h, cytotoxicity control for HCV replication inhibitor project, primary screen (AID 1143).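 Also: Huh7 hepatoma cells carrying a hepatitis C replication reporter with no stimulus; test concentration not given here.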 The note with it: higher = more signal, called active from +8 up or from −8 down.
Test [3] can be described thus: Pseudomonas biofilm growth suppression – PAO1 strain, BacTiter-Glo luminescence, LB-PBS, primary screen (AID 1144). The note with it: P. aeruginosa PAO1 biofilm, 12 h, higher = more signal.
Test [4] in a line: basal CRE-LacZ reporter activity in PC12 – cell-based, unstimulated, primary screen (AID 1145). To be noted: no forskolin, luminescence, 4.5 h, higher = more signal, called active from +8 up or from −8 down.
The nature of test [5]: forskolin-driven CRE-LacZ activity in PC12 – cell-based, CRE-LacZ reporter, forskolin-stimulated, primary screen (AID 1146).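 Also: PC12 cells with 6xCRE LacZ reporter stimulated by forskolin 10 µM; beta-galactosidase reporter signal reflecting CREB driven transcription.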 To be noted: luminescence, 4.5 h, higher = more signal, called active from +8 up or from −8 down.
For test [6], the target named is Streptavidin (Streptomyces avidinii) (UniProt P22629). In words: compounds binding control protein streptavidin – biophysical, small-molecule microarray, 635/667 nm fluorescence, artefact control for SMM compound annotation, primary screen (AID 1147).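 Also: signal reflects streptavidin binding to arrayed compounds as a control protein.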 To be noted: higher = more signal.
Test [7] can be described thus: probe aInhba binding on compound microarray – biochemical, small-molecule microarray, 635/667 nm fluorescence, primary screen (AID 1148).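 Also: score merges 667nm spot fluorescence with signal-to-noise for antibody binding to printed compounds.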 The note with it: higher = more signal.
Test [8] addresses Torsin-1A (Homo sapiens) (UniProt O14656). Kind of test: TOR1A wild-type binding on microarray – cell lysate, small-molecule microarray, lysate, 635/667 nm, primary screen (AID 1149). To be noted: COS7 hTOR1A-WT lysate, 635 nm fluorescence, higher = more signal.
The target is the same in test [9]. In words: torsin A mutant lysate binding on microarrays – cell lysate, small-molecule microarray, COS7 lysate, 635/667 nm fluorescence, primary screen (AID 1150).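 Also: score pools 667 nm emission and signal to noise measuring lysate protein binding.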 To be noted: COS7 hTOR1A mutant lysate, 635 nm fluorescence, higher = more signal.
The test system of test [10] is Sonic hedgehog protein (Shh). Kind of test: Sonic hedgehog microarray binding compounds – biochemical, small-molecule microarray, 635/667 nm fluorescence, primary screen (AID 1151).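 Also: Shh protein binding to compounds spotted on small-molecule microarray slides; score combines spot fluorescence intensity with signal-to-noise across triplicate slides.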 The note with it: 635 nm fluorescence, higher = more signal.

Active and inactive are the calls of the source. Unless noted, no rule for the calls is given here.

Streptavidin (Streptomyces avidinii), sequence (P22629 whole entry, looked up): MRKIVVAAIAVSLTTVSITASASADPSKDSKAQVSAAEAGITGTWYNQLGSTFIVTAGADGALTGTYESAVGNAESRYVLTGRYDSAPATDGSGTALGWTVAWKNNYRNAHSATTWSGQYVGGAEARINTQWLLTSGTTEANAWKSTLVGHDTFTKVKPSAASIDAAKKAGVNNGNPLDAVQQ
Torsin-1A (Homo sapiens), sequence (O14656 whole entry, looked up): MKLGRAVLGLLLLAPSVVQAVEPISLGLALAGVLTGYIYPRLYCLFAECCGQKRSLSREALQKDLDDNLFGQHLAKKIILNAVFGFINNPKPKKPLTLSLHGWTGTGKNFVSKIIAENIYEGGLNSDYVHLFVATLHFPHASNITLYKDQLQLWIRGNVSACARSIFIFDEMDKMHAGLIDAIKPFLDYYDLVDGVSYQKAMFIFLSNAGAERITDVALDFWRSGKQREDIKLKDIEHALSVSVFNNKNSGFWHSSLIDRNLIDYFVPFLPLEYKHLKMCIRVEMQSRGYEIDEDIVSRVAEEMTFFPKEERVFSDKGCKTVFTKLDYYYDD

As to `C=C[C@H](C)[C@H](OC(=O)Nc1ccc(SC)cc1)c1ccc(OCCO)cc1`, the composite z-score in test [1] is 0.448; in test [6], 0.374; in test [7], -0.0221; in the test with Torsin-1A (Homo sapiens) [8], 0.766; in the test with Torsin-1A (Homo sapiens) [9], 0.937; in [10] it was 1.33. The z-score is -3.53 (inactive) in [2], 0.0722 (inactive) in test [3], 7.78 (inactive) in test [4] and 1.58 (inactive) in test [5].

`CN1C(=O)C2C=CC(C(O)c3cccn3C)N(Nc3ccc([N+](=O)[O-])cc3[N+](=O)[O-])C2C1=O` (stereo not given): the composite z-score is 0.28 in [1]; 0.724 in test [6]; 0.188 in test [7]; 0.799 with Torsin-1A (Homo sapiens) [8]; 0.437 in the test with Torsin-1A (Homo sapiens) [9]; -0.0299 in test [10]. For the same compound, the z-score in [2] was 0.515 (inactive); in test [3], -0.255 (inactive); in test [4] it was 1.4 (inactive); in [5] it was 1.36 (inactive).

With `[N-]=[N+]=Nc1ccccc1C[C@@]1(C(=O)N2CCOCC2)N=C(c2ccc(OCCCO)cc2)O[C@@H]1c1ccccc1`, the composite z-score in test [1] is 1.21; in [6], 0.269; in test [7] it was -0.135; with Torsin-1A (Homo sapiens) [8], 0.156; with Torsin-1A (Homo sapiens) [9], 0.53; in test [10], -0.227. Further, the z-score in test [2] is -4.54 (inactive); in [3], 0.83 (inactive); in test [4], 1.64 (inactive); in test [5], -0.197 (inactive).

Consider `CCCCN1CC=CC23O[C@@H]4/C=C\CCCOC(=O)C4[C@H]2C(=O)N(CCO)[C@@H]3C1=O` (stereo not given in full), for which the composite z-score is -0.703 in test [1]; -1.6 in test [6]; -0.128 in test [7]; -2.13 in the test with Torsin-1A (Homo sapiens) [8]; -1.59 with Torsin-1A (Homo sapiens) [9]; -0.214 in test [10]. Moreover, the z-score was -0.211 (inactive) in [2], -1.29 (inactive) in test [3], -0.48 (inactive) in test [4] and -0.681 (inactive) in test [5].

As for `COC(=O)[C@@]1(Cc2ccc(OC)cc2)[C@H]2c3cc(C(=O)N4CCCC4)n(CCc4c[nH]c5ccc(O)cc45)c3C[C@H]2CN1C(=O)c1ccccc1`, the composite z-score in test [1] is 0.431; in [6], 0.971; in test [7], 0.192; with Torsin-1A (Homo sapiens) [8], 0.132; with Torsin-1A (Homo sapiens) [9], 0.318; in [10], -0.229. The z-score in [2] was -0.759 (inactive); in test [3] it was 0.34 (inactive); in [4], 0.587 (inactive); in test [5] it was -0.397 (inactive).

Turning to `CC(C)c1ccc(NN2C(C(O)c3ccc(F)cc3)C=CC3C(=O)N(c4ccccc4)C(=O)C32)cc1` (stereo not given), the composite z-score is 0.306 in test [1]; 1.7 in test [6]; 0.324 in test [7]; -0.448 with Torsin-1A (Homo sapiens) [8]; 0.0626 in the test with Torsin-1A (Homo sapiens) [9]; -0.0155 in test [10]. The z-score in test [2] was -0.953 (inactive); in [3] it was -1.63 (inactive); in [4], 0.812 (inactive); in test [5] it was 0.3 (inactive).

In the case of `Cc1ccc(C(C)CC(O)C2C=CC3C(=O)N(c4ccccc4)C(=O)C3N2Nc2ccccc2)o1` (stereo not given), the composite z-score in test [1] is 0.158; in test [6], 1.19; in [7], 0.0792; in the test with Torsin-1A (Homo sapiens) [8], 0.145; in the test with Torsin-1A (Homo sapiens) [9] it was 1.11; in test [10], -0.125. Further, the z-score in [2] was -2.95 (inactive); in [3], -0.443 (inactive); in [4], 0.636 (inactive); in test [5], 0.367 (inactive).

`COc1ccc(CCNC(=O)[C@@]2(c3ccc([N+](=O)[O-])cc3)CC(=O)N(C3CCCCC3)[C@@H]2c2ccc(CO)cc2)cc1`: the composite z-score in test [1] was found to be 0.199; in test [6], 0.0841; in [7], 0.249; with Torsin-1A (Homo sapiens) [8], 0.358; with Torsin-1A (Homo sapiens) [9], 0.56; in test [10], 0.137. The z-score in test [2] was -1.48 (inactive); in test [3], 0.733 (inactive); in [4] it was -0.125 (inactive); in [5] it was -1.11 (inactive).

On to `COc1cccc(C)c1NC(=O)O[C@H]1[C@H](OC(=O)Nc2ccc3c(c2)OCO3)[C@@H](OC(=O)Nc2ccc3c(c2)OCO3)[C@@H](OC)O[C@@H]1CO`, for which the composite z-score was 0.648 in test [1]; 1.3 in test [6]; 0.0319 in [7]; 1.11 with Torsin-1A (Homo sapiens) [8]; 1.19 with Torsin-1A (Homo sapiens) [9]; 1.54 in test [10]. For the same compound, the z-score in test [2] is -1.19 (inactive); in [3] it was 0.0488 (inactive); in test [4] it was 1.45 (inactive); in [5], -0.424 (inactive).

With `CN(C)c1ccc(C(O)C2C=CC3C(=O)NC(=O)C3N2Nc2ccccn2)cc1` (stereo not given), the composite z-score is 0.0094 in test [1]; 0.0863 in test [6]; -0.152 in test [7]; 1.05 in the test with Torsin-1A (Homo sapiens) [8]; 0.927 in the test with Torsin-1A (Homo sapiens) [9]; 0.862 in test [10]. Also, the z-score in [2] is 1 (inactive); in [3], 0.161 (inactive); in [4], -1.49 (inactive); in [5] it was 0.337 (inactive).

Consider `CCCCCN1CC=CC23O[C@@H]4C=CCCOC(=O)C4[C@H]2C(=O)N(CCCCCCO)[C@@H]3C1=O` (stereo not given in full), for which the composite z-score in test [1] is -0.296; in test [6] it was -0.943; in [7] it was -0.263; with Torsin-1A (Homo sapiens) [8], 1.13; in the test with Torsin-1A (Homo sapiens) [9] it was 2.1; in [10], 0.0725. The z-score in [2] is -0.181 (inactive); in test [3] it was -0.00872 (inactive); in test [4], -1.03 (inactive); in test [5], -0.215 (inactive).

`COCCOC(=O)N1C(=O)[C@@]2(c3ccccc31)[C@H](c1ccc(O)cc1)N1[C@H](c3ccccc3)[C@H](c3ccccc3)OC(=O)[C@H]1[C@@H]2C(=O)N1CCN(c2ncccn2)CC1`: the composite z-score in [1] was 0.019; in test [6], -0.0184; in test [7], 0.361; with Torsin-1A (Homo sapiens) [8] it was 0.432; with Torsin-1A (Homo sapiens) [9], 0.997; in test [10], 1.4. The z-score was -3.19 (inactive) in test [2], 0.109 (inactive) in test [3], -0.598 (inactive) in [4] and 1.09 (inactive) in [5].

Regarding `CC(CO)N1C(=O)[C@@H]2[C@H]3C(=O)OCC=C[C@H]3OC23C=CCN(Cn2nnc4ccccc42)C(=O)[C@@H]13` (stereo not given in full), the composite z-score in [1] was -0.33; in [6], -0.78; in test [7], -0.213; with Torsin-1A (Homo sapiens) [8], -0.49; with Torsin-1A (Homo sapiens) [9], -1.26; in test [10], 0.464. The z-score was -0.407 (inactive) in test [2], 1.48 (inactive) in test [3], 0.0524 (inactive) in test [4] and -0.391 (inactive) in test [5].

For `[N-]=[N+]=Nc1ccccc1[C@H]1OC(c2ccc(OCCCO)cc2)=N[C@@]1(Cc1ccccc1)C(=O)NCCN1CCOCC1`, the composite z-score in test [1] came to 1.47; in test [6], 1.32; in test [7], 0.936; in the test with Torsin-1A (Homo sapiens) [8], 0.596; with Torsin-1A (Homo sapiens) [9], 0.0723; in [10] it was 1.44. Besides, the z-score in test [2] is -3.37 (inactive); in test [3] it was -0.395 (inactive); in [4] it was -0.697 (inactive); in test [5], -1.62 (inactive).

For `C=CCC(OC(C)=O)[C@@H]1[C@@H](N(Cc2ccc(-c3cccc(C(F)(F)F)c3)o2)C(=O)c2ccc(-c3ccccc3)cc2)c2cc(OCCCO)ccc2N1C(=O)Cc1ccc2ccccc2c1` (stereo not given in full), the composite z-score in [1] is -0.276; in [6] it was -0.368; in test [7], -0.113; with Torsin-1A (Homo sapiens) [8], -1.21; with Torsin-1A (Homo sapiens) [9], -1.1; in test [10], -0.0629. Also, the z-score in test [2] was -0.165 (inactive); in test [3], -0.184 (inactive); in [4], 0.572 (inactive); in [5] it was 0.368 (inactive).

These data come from PubChem BioAssay.
